# Screening results as filed in PubChem BioAssay.
# Sa ugtP lethal = growth inhibition of ugtP-null S. aureus, primary screen, RN4220 ugtP deletion, OD600. growth inhibition, % (test concentration not listed). 330,000 compounds, 0.54% hits. 16 h; in the data active = growth inhibition above about 68%;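 note: plate controls were untreated wells for no effect and antibiotic for full effect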
# DUSP3 inh = VHR1 phosphatase inhibitors, primary screen, biochemical, absorbance, uHTS; Dual specificity protein phosphatase 3 (Homo sapiens), P51452; recombinant VHR phosphatase, pNPP absorbance; inhibition, % at 13.3 µM; 290,000 compounds, 0.52% hits; in the data active = inhibition above about 50%
# Target sequence (P51452 whole entry, looked up): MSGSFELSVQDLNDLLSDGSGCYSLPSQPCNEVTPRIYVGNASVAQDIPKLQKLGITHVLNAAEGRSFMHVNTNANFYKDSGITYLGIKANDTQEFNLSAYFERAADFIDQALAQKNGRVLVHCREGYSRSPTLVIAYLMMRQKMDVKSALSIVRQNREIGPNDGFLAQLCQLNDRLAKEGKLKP
# PrPC TRFRET = inhibitors of human cell surface prion protein PrPC, primary screen, cell-based, TR-FRET; Major prion protein (Homo sapiens), P04156; TR-FRET read-out; inhibition, % at 13.8 µM; 370,000 compounds, 0.43% hits; in the data active = inhibition above about 24%; note: 0% = median of the test wells and 100% = reference compound wells
# PfHsp40 rescue = rescue of yeast from PfHsp40 toxicity, primary screen, S. cerevisiae, ATP luminescence. growth rescue, % at 12.5 µM. S. cerevisiae expressing PfHsp40, growth rescue. 340,000 compounds, 0.68% hits. AID 504582, 2011; in the data active = growth rescue above about 28%, passing the limit was not always enough;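 note: yeast W303a lacking pdr1 and pdr3 grown in galactose medium; growth measured after three days at 30 °C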
# Sa RN4220 lethal = growth inhibition of S. aureus RN4220, primary screen, OD600; 330,000 compounds, 0.33% hits; inhibition, % (concentration not given with the values); 16 h; in the data active = inhibition above about 85%;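 note: plate controls were untreated cells for no effect and reference antibiotic for full effect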
# PrPC confirm = confirmation of inhibitors of cell surface human prion protein, confirmation, cell-based, TR-FRET; shares compounds with PrPC TRFRET; inhibition, % at 13.8 µM; cell surface PrPC level; 1,500 compounds, 65% hits; in the data active = inhibition above about 25%
# LD9 cytotox = cytotoxicity in LD9 cells, cytotoxicity control for cell surface PrPc inhibitor project, cell-based, luminescence, high throughput; 1,500 compounds, 29% hits; inhibition, % at 13.8 µM; AID 743201, 2013; shares compounds with PrPC TRFRET; luminescence viability; in the data active = inhibition above about 9.5%
# An asterisk follows results filed as active; . = no result shown. Hits are enriched below; roughly 1.8% of the tested compounds scored in any of these assays.
SMILES,Sa ugtP lethal,DUSP3 inh,PrPC TRFRET,PfHsp40 rescue,Sa RN4220 lethal,PrPC confirm,LD9 cytotox
CC1=C(C)[N+](=O)C2(O)CCCCC2(C)N1[O-] (stereo not given),-11,13,36*,-1,-8,4,-4
Cc1c(Cl)c([N+](=O)[O-])nn1Cc1ccc(C(=O)NN=Cc2ccccn2)o1,11,.,.,.,2,.,.
Cc1ccc(S(=O)(=O)N2CCCCC2)cc1NC(=O)Cn1ncc(Cl)c(Cl)c1=O,-7,.,31*,-1,19,-7,94*
Cc1cc2c(cc(C(=O)O)n2C)s1,-2,16,-2,-1,11,.,.
CCN1C(=O)C2C(c3ccc(-c4ccc(C(C)=O)cc4)cc3)N[C@@](C)(C(=O)OC)C2C1=O (stereo not given in full),-1,.,.,.,4,.,.
COc1ccc(C=NNC(=O)c2cccnc2)cc1O,12,.,.,.,-2,.,.
COC(=O)c1nn(-c2ccccc2)c(Sc2ccc(Br)cc2)c1C=NO,0,.,.,.,13,.,.
Cn1c(=O)c([N+](=O)[O-])c(Cl)c2ccccc21,5,8,57*,0,2,50*,98*
NC(c1csc(Nc2ncccn2)n1)c1ccccc1Cl (stereo not given),.,.,33*,.,.,19,-8
Cc1c(CC(=O)O)c(=O)oc2c(C)c3occ(-c4ccc(Br)cc4)c3cc12,.,24,4,1,.,.,.
CC(=O)OC1CC2OC3C=C(C)CCC3(C)C1(C)C21CO1 (stereo not given),.,.,90*,.,.,101*,32*
COc1ccc(C2C=CCN(C(=O)C3CCCC3)C(Cc3ccccc3)C(=O)N2Cc2ccc(F)cc2)cc1 (stereo not given),-3,.,.,.,-3,.,.
COc1ccc(C2CC(=O)C=C(c3cc(C)ccc3F)C2)cc1 (stereo not given),8,.,.,.,4,.,.
S=c1nc(Cc2ccc(Cl)cc2)[nH]c2ccccc12,12,24,29*,1,-10,60*,-3
CS(=O)(=O)N1CCCCC1c1cc(C(=O)Nc2ccc3c(c2)OCO3)no1 (stereo not given),.,.,-3,.,.,.,.
CCOc1ccc(/C(O)=C2\C(=O)C(=O)N(c3ccccn3)C2c2ccccc2F)c(C)c1 (stereo not given),.,.,34*,.,.,67*,-5
CC(C)OC(=O)CSc1nc(Cc2cccs2)nc2ccccc12,2,7,37*,2,5,23,-3
Fc1c(F)c(C(F)(F)F)c(F)c(F)c1NN=Cc1cccs1,10,.,.,.,0,.,.
CC(C)(C)OC(=O)N1CCC(N[C@@H](Cc2ccccc2)C(=O)NCCc2c[nH]c3ccccc23)(C(=O)NC2CCCCC2)CC1,.,.,27*,.,.,12,-4
CCOC(=O)C1C2COc3ccc(Br)cc3C2N2C(=O)CNC(=O)[C@@]12C (stereo not given in full),-13,.,.,.,4,.,.
CCN(CC)c1c([N+](=O)[O-])c(=O)n(C)c2ccccc12,-3,20,-1,-2,7,.,.
O=C(CCC(=O)c1cccs1)NC(c1ccccc1)c1ccccc1,16,0,33*,-1,0,-2,-2
N#Cc1ccc(-c2nc3ccc(Br)cn3c2Cc2cccc(F)c2)cc1,.,.,29*,.,.,88*,1
CCn1c(CNC(=O)C2CCCCC2)cc2ccccc21,3,30,9,-1,-1,.,.
CCOc1ccccc1CNC(=O)C1Cc2cc(S(=O)(=O)N3CCCCC3)ccc2N1C(C)=O (stereo not given),-3,18,2,0,0,.,.
COc1ccc(S(=O)(=O)N2CCCCC2c2cc(C(=O)Nc3ccc4c(c3)OCO4)no2)cc1 (stereo not given),.,.,28*,.,.,18,-3
N=c1c2c(n(Cc3ccc([N+](=O)[O-])cc3)c3c1CCC3)CCCC2,8,20,-7,0,0,.,.
